# According to the supplement of paper PMC10849652:
# The full data set covers some 8,800 targets. This sample favours those with a hit. About 0.5% of all pairs of compound and target were hits. Values without a mark were called inactive.
# Experiments:
# Experiment in all cases: log2 fold change, soluble protein after heating vs DMSO (PISA); higher = thermal stabilisation; K562 lysate, 10 uM; active = over 0.2 and 3.5 SD of the protein, either way, in both replicates (recomputed)
# [1] = compound: C=CC(=O)N1CCC[C@@H](n2nc(-c3ccc(Oc4ccccc4)cc3)c3c(N)ncnc32)C1 [ibrutinib]
# Method in brief: (§1)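 Quantification was by TMTpro 16plex LC-MS/MS with equalised channel sums, applied to the supernatant after 21,000xg for 90 min. Samples were crude K562 extract at 1 mg/mL protein in PBS pH 7.4 with 1 mM MgCl2, treated with 10 μM compound for 30 min, heated for 3 min across 48°C-58°C, pooled and brought to 0.5% NP-40 at 4°C. Values are log-two fold changes in thermal stability relative to solvent controls, from duplicates.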
# [2] = compound: CC(=O)c1cnc2ccc(-c3cc(Cl)c(O)c(Cl)c3)nc2c1N[C@H]1CC[C@H](CN(C)C)CC1
# Method in brief: as §1
# [3] = compound: CC(C)(C)Cn1c(N)nc2ccc(-c3[nH]c(C(C)(C)C)nc3-c3ccc(F)cc3)nc21 [ralimetinib]
# Method in brief: as §1
# [4] = compound: CC(C)(O)CC(=O)NCCn1ccc2ncnc(Nc3ccc(Oc4cccc(C(F)(F)F)c4)c(Cl)c3)c21
# Method in brief: as §1
# [5] = compound: CC(C)C1=C2N=C(C=C(N2N=C1)NCC3=CC=CC=C3)NCCCCCCN
# Method in brief: as §1
# [6] = compound: CC1=C(C(CC(=O)N1)C2=CC=C(C=C2)C(F)(F)F)C(=O)NC3=C(C=C4C(=C3)C=NN4)F
# Method in brief: as §1
# [7] = compound: CC1=C(C2=C(C=C1)C(=O)C3=CC=CC=C3N2CCCN)C
# Method in brief: as §1
# [8] = compound: CC1=C(C=C(C=C1)NC(=O)C2=CC(=CC=C2)C(C)(C)C#N)NC3=CC4=C(C=C3)N=CN(C4=O)C
# Method in brief: as §1
# [9] = compound: CC1=C(C=C(C=C1)NC(=O)C2=CC(=CC=C2)N(C)C)NC(=O)C3=CC=C(C=C3)O
# Method in brief: as §1
# [10] = compound: CC1=CC=C(C=C1)SC2=C3C=C(SC3=CN=C2)C(=O)N
# Method in brief: as §1
# [11] = compound: CCCS(=O)(=O)Nc1ccc(F)c(C(=O)c2c[nH]c3ncc(-c4ccc(Cl)cc4)cc23)c1F [vemurafenib]
# Method in brief: as §1
# [12] = compound: CCCS(=O)(=O)Nc1ccc(F)c(C(=O)c2c[nH]c3ncc(Cl)cc23)c1F
# Method in brief: as §1
# [13] = compound: CCN(CCCOc1ccc2c(Nc3cc(CC(=O)Nc4cccc(F)c4)[nH]n3)ncnc2c1)CCOP(=O)(O)O [barasertib]
# Method in brief: as §1
# [14] = compound: CC[C@@H]1C(=O)N(C)c2cnc(Nc3ccc(C(=O)NC4CCN(C)CC4)cc3OC)nc2N1C1CCCC1
# Method in brief: as §1
# [15] = compound: CC[C@@H]1C(=O)N(C)c2cnc(Nc3ccc(C(=O)N[C@H]4CC[C@H](N5CCN(CC6CC6)CC5)CC4)cc3OC)nc2N1C(C)C [volasertib]
# Method in brief: as §1
# [16] = compound: CCn1c(C(=O)N(C2CC2)C2CC2)cc2c3c(ncn3C)c(Nc3cc(C)n(C)n3)nc21
# Method in brief: as §1
# [17] = compound: CCn1cc(-c2ccnc3[nH]c(-c4cccc(CN(C)C)c4)cc23)c(-c2ccc(NC(=O)N(C)C)cc2)n1
# Method in brief: as §1
# [18] = compound: CN1CCC(CNc2ccc3ncc(-c4cccc(OC(F)(F)F)c4)n3n2)CC1
# Method in brief: as §1
# [19] = compound: CN1CCN(CCOc2cc(OC3CCOCC3)c3c(Nc4c(Cl)ccc5c4OCO5)ncnc3c2)CC1 [saracatinib]
# Method in brief: as §1
# [20] = compound: CN1CCN(c2nc(C3=C(c4c[nH]c5ccccc45)C(=O)NC3=O)c3ccccc3n2)CC1 [sotrastaurin]
# Method in brief: as §1
# Chain of UniProt Q7KZF4 (Q7KZF4 whole entry, looked up): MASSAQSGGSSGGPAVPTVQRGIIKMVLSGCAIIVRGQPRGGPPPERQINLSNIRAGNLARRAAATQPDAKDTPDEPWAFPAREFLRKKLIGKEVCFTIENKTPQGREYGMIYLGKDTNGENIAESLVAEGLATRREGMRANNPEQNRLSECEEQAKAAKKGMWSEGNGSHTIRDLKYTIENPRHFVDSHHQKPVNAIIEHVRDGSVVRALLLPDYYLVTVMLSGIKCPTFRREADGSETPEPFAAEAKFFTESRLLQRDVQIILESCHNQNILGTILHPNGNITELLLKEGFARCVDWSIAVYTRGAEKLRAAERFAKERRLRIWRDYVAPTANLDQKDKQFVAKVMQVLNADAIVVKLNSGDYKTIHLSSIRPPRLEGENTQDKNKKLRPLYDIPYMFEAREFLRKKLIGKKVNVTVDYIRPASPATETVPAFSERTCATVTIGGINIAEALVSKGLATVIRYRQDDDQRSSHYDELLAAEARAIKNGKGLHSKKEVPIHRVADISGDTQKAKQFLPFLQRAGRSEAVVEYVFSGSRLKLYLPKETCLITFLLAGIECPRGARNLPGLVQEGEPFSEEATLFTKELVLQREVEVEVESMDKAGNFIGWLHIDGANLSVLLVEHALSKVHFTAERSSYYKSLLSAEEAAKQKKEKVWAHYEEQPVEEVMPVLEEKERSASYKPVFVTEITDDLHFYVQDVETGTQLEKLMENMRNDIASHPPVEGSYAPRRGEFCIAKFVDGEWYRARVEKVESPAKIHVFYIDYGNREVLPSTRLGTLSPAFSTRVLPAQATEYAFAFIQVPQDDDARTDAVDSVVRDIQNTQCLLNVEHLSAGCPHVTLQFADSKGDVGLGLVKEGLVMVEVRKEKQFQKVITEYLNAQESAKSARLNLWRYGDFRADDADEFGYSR
# Chain of UniProt Q8N1S5 (Q8N1S5 whole entry, looked up): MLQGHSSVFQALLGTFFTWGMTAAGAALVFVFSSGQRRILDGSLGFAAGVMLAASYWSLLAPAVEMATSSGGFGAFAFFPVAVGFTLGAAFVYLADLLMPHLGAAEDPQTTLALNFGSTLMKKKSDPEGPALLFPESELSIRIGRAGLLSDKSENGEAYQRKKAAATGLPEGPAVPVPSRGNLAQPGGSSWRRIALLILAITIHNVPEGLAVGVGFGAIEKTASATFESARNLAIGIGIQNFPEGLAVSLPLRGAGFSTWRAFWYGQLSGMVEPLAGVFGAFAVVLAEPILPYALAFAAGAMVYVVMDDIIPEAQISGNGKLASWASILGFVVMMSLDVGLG
# Chain of UniProt Q9H2D1 (Q9H2D1 whole entry, looked up): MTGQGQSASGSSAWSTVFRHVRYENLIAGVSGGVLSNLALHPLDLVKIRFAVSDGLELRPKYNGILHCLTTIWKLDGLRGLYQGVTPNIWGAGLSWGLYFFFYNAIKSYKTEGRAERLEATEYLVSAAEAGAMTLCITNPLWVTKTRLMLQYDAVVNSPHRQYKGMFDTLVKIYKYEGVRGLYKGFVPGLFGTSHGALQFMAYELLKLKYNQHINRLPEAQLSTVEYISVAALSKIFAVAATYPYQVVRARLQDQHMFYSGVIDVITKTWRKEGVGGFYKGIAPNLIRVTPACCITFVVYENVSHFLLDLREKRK
# Chain of UniProt Q96BD8 (Q96BD8 whole entry, looked up): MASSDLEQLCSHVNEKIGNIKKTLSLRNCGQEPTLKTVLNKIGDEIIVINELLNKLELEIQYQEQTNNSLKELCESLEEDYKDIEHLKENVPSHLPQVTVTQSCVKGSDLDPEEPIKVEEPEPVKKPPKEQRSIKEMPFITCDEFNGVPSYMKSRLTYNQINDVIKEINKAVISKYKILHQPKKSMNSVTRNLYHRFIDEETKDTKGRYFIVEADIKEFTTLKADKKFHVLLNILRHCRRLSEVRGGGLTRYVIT
# Chain of UniProt Q8TBC3 (Q8TBC3 whole entry, looked up): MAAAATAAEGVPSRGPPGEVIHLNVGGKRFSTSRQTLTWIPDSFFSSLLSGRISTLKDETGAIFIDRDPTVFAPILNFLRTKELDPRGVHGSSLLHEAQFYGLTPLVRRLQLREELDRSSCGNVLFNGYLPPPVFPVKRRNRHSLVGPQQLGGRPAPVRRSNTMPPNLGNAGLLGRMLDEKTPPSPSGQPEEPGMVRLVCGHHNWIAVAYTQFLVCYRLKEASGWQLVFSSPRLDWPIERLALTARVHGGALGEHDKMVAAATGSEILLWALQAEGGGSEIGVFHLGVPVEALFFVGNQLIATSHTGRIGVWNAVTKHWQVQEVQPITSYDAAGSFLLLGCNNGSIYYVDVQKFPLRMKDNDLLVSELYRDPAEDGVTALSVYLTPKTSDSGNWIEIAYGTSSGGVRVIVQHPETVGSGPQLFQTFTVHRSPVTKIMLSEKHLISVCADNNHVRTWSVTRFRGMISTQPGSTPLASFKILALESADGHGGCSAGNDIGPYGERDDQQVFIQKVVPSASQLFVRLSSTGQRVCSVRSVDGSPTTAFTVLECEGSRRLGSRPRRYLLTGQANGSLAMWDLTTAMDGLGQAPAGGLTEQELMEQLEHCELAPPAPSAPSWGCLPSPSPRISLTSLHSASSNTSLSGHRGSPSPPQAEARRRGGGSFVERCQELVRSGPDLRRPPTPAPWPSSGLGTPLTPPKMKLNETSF
# Chain of UniProt P05455 (P05455 whole entry, looked up): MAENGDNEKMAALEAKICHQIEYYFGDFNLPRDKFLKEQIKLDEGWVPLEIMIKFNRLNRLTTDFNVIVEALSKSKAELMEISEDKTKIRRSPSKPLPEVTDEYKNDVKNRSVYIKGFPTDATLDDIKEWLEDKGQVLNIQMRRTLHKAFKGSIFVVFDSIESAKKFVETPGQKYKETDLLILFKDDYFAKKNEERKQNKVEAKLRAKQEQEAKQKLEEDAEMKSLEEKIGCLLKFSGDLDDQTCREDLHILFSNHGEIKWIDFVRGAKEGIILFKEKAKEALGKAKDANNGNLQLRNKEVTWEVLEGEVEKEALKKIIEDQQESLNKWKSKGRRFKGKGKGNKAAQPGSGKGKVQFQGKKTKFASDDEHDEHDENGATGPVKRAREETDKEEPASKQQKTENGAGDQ
# Chain of UniProt Q15796 (Q15796 whole entry, looked up): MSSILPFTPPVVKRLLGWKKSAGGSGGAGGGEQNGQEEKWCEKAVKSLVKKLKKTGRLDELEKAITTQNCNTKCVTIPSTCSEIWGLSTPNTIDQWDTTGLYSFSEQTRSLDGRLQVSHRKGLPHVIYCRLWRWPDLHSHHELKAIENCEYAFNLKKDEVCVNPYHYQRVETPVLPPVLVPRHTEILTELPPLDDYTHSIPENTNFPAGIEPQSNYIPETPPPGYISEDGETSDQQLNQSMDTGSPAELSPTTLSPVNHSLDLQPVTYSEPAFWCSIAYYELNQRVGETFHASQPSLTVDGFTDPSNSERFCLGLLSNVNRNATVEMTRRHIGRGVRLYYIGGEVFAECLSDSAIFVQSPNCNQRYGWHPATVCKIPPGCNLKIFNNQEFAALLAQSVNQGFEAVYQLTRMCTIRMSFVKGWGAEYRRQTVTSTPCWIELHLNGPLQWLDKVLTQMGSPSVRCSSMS
# Chain of UniProt P51532 (P51532 whole entry, looked up): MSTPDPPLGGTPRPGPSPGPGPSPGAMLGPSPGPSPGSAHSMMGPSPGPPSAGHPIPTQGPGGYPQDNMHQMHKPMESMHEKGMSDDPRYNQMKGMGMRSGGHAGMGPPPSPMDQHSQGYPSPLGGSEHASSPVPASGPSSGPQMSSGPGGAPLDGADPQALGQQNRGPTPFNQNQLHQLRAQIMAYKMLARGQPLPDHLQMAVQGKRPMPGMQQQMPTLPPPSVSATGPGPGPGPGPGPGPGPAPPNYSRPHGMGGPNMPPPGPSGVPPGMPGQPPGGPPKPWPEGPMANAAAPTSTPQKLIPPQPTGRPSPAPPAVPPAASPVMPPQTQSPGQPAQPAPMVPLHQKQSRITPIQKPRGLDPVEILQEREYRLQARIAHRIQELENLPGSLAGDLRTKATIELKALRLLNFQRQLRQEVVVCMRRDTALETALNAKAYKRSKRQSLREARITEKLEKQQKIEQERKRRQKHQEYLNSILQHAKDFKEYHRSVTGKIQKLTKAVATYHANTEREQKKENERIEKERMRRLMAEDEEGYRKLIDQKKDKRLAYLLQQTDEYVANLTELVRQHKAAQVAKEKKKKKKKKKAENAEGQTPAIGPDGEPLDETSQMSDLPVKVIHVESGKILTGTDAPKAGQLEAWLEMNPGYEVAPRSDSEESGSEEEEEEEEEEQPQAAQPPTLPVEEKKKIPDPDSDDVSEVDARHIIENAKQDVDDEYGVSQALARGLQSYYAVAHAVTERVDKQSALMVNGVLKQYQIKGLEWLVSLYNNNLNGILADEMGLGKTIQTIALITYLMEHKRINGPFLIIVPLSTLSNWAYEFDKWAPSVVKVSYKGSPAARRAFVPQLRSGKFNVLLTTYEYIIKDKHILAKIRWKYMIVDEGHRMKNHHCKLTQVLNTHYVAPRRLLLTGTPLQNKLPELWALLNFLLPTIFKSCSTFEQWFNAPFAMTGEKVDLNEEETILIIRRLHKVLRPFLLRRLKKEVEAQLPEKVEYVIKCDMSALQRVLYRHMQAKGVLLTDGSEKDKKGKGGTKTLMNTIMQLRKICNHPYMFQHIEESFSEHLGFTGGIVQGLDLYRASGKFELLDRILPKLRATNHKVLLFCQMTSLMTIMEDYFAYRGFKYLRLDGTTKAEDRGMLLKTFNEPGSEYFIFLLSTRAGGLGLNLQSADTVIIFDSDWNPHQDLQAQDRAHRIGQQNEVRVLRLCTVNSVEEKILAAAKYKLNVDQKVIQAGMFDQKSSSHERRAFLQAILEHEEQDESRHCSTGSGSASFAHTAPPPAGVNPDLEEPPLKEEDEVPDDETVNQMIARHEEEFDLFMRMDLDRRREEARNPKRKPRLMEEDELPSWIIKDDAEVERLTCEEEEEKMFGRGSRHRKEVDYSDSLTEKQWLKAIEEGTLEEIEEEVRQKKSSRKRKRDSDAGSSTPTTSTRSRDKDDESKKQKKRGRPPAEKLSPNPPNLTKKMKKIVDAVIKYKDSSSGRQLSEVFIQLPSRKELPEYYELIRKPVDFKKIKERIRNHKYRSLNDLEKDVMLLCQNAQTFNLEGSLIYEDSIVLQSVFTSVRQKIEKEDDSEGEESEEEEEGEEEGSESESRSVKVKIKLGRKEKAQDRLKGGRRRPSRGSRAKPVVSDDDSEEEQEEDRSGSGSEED
Target,log2 fold change [1],log2 fold change [2],log2 fold change [3],log2 fold change [4],log2 fold change [5],log2 fold change [6],log2 fold change [7],log2 fold change [8],log2 fold change [9],log2 fold change [10],log2 fold change [11],log2 fold change [12],log2 fold change [13],log2 fold change [14],log2 fold change [15],log2 fold change [16],log2 fold change [17],log2 fold change [18],log2 fold change [19],log2 fold change [20]
STK38 (UniProt Q15208),0.008,0.361 (active),0.036,0.048,0.025,0.006,0.017,0.014,-0.003,0.002,-0.046,-0.012,0.031,-0.112,-0.092,0.019,0.122,0.002,-0.019,0.02
SMAD2 (UniProt Q15796),0.041,-0.014,0.025,0.012,0.005,-0.061,-0.014,0.054,0.029,0.017,-0.027,0.074,0.03,-0.031,-0.006,-0.027,0.025,-0.003,0.017,-0.002
SLC39A11 (UniProt Q8N1S5),-0.065,-0.008,-0.136,-0.042,-0.023,0.051,0.16,-0.074,-0.089,0.001,-0.082,0.073,-0.126,0.067,0.011,0.028,-0.043,0.147,-0.108,-0.009
SPATA5 (UniProt Q8NB90),0.013,-0.002,0.047,0.025,0.02,-0.009,0.009,0.002,0.042,0.012,0.015,0.005,0.02,-0.021,-0.068,0.011,-0.024,-0.052,-0.001,0.007
SLC27A2 (UniProt O14975),0.243,-0.024,-0.013,0.245,0.11,-0.041,-0.035,0.069,-0.089,0.031,0.089,0.009,0.029,-0.033,-0.084,-0.063,-0.024,0.082,-0.021,0.159
SND1 (UniProt Q7KZF4),0.012,0.004,0.03,0.044,0.027,0.024,0.015,0.003,0.038,0.024,0.024,0.017,0.021,-0.099,-0.084,0.037,0.058,-0.078,0.014,0.031
SNRPF (UniProt P62306),-0.027,-0.013,-0.024,-0.072,-0.004,0.015,-0.137,0.018,0.028,-0.082,0.023,0.002,0.045,0.067,0.032,-0.051,-0.35 (active),0.24,-0.044,0.042
SMARCA4 (UniProt P51532),0.021,-0.007,0.035,0.018,-0.009,-0.003,-0.032,-0.026,0.028,0.012,0.011,0.006,0.038,-0.058,-0.024,0.02,-0.044,-0.024,0.011,0.034
SLC25A32 (UniProt Q9H2D1),0.029,0.005,0.006,-0.017,-0.017,-0.03,-0.031,0.048,-0.021,-0.007,0.053,0.01,-0.012,-0.013,0.002,-0.045,-0.129,0.054,0.029,0.007
SLC25A25 isoform 3 (UniProt Q6KCM7),-0.015,-0.028,0.011,0.021,0.018,0.022,-0.036,0.017,-0.012,0.034,-0.011,-0.012,0.004,0.012,0.03,0.007,-0.012,-0.053,0.016,-0.016
STK24 (UniProt B4DR80),0.024,0.218 (active),0.005,0.024,0.001,-0.019,-0.019,-0.018,-0.019,-0.018,0.009,0.005,0,-0.03,-0.017,0.005,0.02,-0.007,0.005,0.046
SHKBP1 (UniProt Q8TBC3),0.064,-0.02,0.063,0.006,0.067,-0.005,-0.051,0.038,0.052,0.004,0.079,-0.017,0.03,-0.038,0.033,-0.058,-0.093,0.103,0.013,0.017
SLC38A1 (UniProt Q9H2H9),0.001,-0.053,-0.021,-0.041,0.037,-0.001,-0.039,0.027,0.018,-0.01,0.03,-0.007,0,0.035,0.066,0.008,-0.269 (active),0.102,-0.002,0.024
SSB (UniProt P05455),-0.007,-0.009,-0.005,-0.006,0.004,-0.015,-0.013,-0.006,0.007,0.006,-0.004,-0.02,-0.001,-0.011,0.011,0.002,0.011,-0.021,-0.015,-0.016
SKA1 (UniProt Q96BD8),0.002,0.033,-0.023,-0.017,0.044,0.014,0.066,-0.017,0.033,0.007,-0.004,-0.01,-0.017,-0.234 (active),-0.121,0.003,-0.167,0.021,0.071,0.066
SMIM8 (UniProt Q96KF7),0.073,-0.02,0.059,-0.136,-0.095,-0.025,-0.128,0.038,0.053,-0.006,0.037,0.048,0.088,-0.003,0.012,0.057,-0.382 (active),0.177,-0.071,-0.027
